# Measured values taken from PubChem BioAssay (EPA / NIEHS).
# Results filed as inconclusive are left out. Calls of active or inactive are those of the source. Rule for the calls: active = hit-call score of the fitted dose curve at least 0.9, where 1 is the maximum; inconclusive = response in the unintended direction; inactive = score below 0.9.
# Tests used:
# [1] = molecular target: human Protein Tyrosine Phosphatase Non-receptor Type 2 (PTPN2), PTPN2 (gene 5771) (UniProt P17706); experiment: NVS_ENZ_hPTPN2: NovaScreen (NVS) Enzymatic Assay for human Protein Tyrosine Phosphatase Non-receptor Type 2 (PTPN2) (AID 2283207)
# Method in brief: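 Cell-free recombinant enzyme with fluorescent substrate, product separated by electrophoretic mobility shift; read 1 h after dosing. Primary screen single concentration (25 uM) in duplicate; actives followed in concentration series; loss of signal versus DMSO.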
# [2] = molecular target: human Protein Tyrosine Phosphatase Receptor Type B (PTPRB), PTPRB (gene 5787) (UniProt P23467); experiment: NVS_ENZ_hPTPRB: NovaScreen (NVS) Enzymatic Assay for human Protein Tyrosine Phosphatase Receptor Type B (PTPRB) (AID 2283211)
# Method in brief: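 Recombinant human PTPRB with a fluorescent substrate, product separated by electrophoretic mobility shift; read 1 h after dosing. Primary screen in duplicate at 25 uM; actives then retested in concentration series; loss of signal versus DMSO.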
# [3] = molecular target: human Protein Tyrosine Phosphatase Non-receptor Type 4 (PTPN4), PTPN4 (gene 5775) (UniProt P29074); experiment: NVS_ENZ_hPTPN4: NovaScreen (NVS) Enzymatic Assay for human Protein Tyrosine Phosphatase Non-receptor Type 4 (PTPN4) (AID 2283208)
# Method in brief: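 Cell-free assay of PTPN4 expressed in Sf9 cells, using a fluorescent substrate with product separated by mobility shift; read 1.33 h after dosing. Single-point screen at 25 uM, then concentration-response up to 50 uM. Loss of signal relative to DMSO.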
# [4] = molecular target: human Protein Tyrosine Phosphatase Non-receptor Type 9 (PTPN9), PTPN9 (gene 5780) (UniProt P43378); experiment: NVS_ENZ_hPTPN9: NovaScreen (NVS) Enzymatic Assay for human Protein Tyrosine Phosphatase Non-receptor Type 9 (PTPN9) (AID 2283209)
# Method in brief: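 Sf9-expressed enzyme in a cell-free assay, fluorescence read 1.33 h after dosing with mobility-shift separation of substrate and product. Tested at 25 uM in duplicate, then up to 50 uM; signal loss versus DMSO.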
# [5] = molecular target: human Rho Associated Coiled-coil Containing Protein Kinase 1 (ROCK1), ROCK1 (gene 6093) (UniProt Q13464); experiment: NVS_ENZ_hROCK1: NovaScreen (NVS) Enzymatic Assay for human Rho Associated Coiled-coil Containing Protein Kinase 1 (ROCK1) (AID 2283214)
# Method in brief: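 Cell-free recombinant human ROCK1 activity assay; fluorescent substrate and product separated by electrophoretic mobility shift, read 1 h after dosing. Screened in duplicate at 25 uM; loss of signal versus DMSO baseline scored as inhibition.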
# [6] = molecular target: Tyrosine-protein phosphatase non-receptor type 13 (Homo sapiens) (UniProt Q12923); experiment: NVS_ENZ_hPTPN13: NovaScreen (NVS) Enzymatic Assay for human Protein Tyrosine Phosphatase Non-receptor Type 13 (PTPN13) (AID 2283205)
# Procedure: NVS_ENZ_hPTPN13 is a biochemical, single-readout assay that uses extracted gene-proteins in a cell-free assay. Measurements were taken 0.5 hour after chemical dosing in a 384-well plate.NVS_ENZ_hPTPN13 is one of one assay component(s) measured or calculated from the NVS_ENZ_hPTPN13 assay. It is designed to make measurements of enzyme activity, a form of enzyme reporter, as detected with fluorescence intensity signals by Fluorescence and electrophoretic mobility shift technology.Data from the assay component NVS_ENZ_hPTPN13 was analyzed into 1 assay endpoint. This assay endpoint, NVS_ENZ_hPTPN13, was analyzed in the positive analysis fitting direction relative to DMSO as the negative control and baseline of activity. Using a type of enzyme reporter, loss-of-signal activity can be used to understand changes in the enzymatic activity as they relate to the gene PTPN13. Furthermore, this assay endpoint can be referred to as a primary readout, because this assay has produced multiple assay endpoints where this one serves a enzymatic activity function. To generalize the intended target to other relatable targets, this assay endpoint is annotated to the phosphatase intended target family, where the subfamily is non-receptor tyrosine phosphatase. […]
# [7] = molecular target: human Protein Tyrosine Phosphatase Receptor Type C (PTPRC), PTPRC (gene 5788) (UniProt P08575); experiment: NVS_ENZ_hPTPRC: NovaScreen (NVS) Enzymatic Assay for human Protein Tyrosine Phosphatase Receptor Type C (PTPRC) (AID 2283212)
# Method in brief: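 Yeast-extracted human PTPRC used in a cell-free colorimetric enzyme activity read-out, 1 h after dosing. Primary screen in duplicate at 25 uM; actives rerun in concentration-response up to 50 uM, DMSO as baseline.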
# [8] = molecular target: human Protein Tyrosine Phosphatase Receptor Type F (PTPRF), PTPRF (gene 5792) (UniProt P10586); experiment: NVS_ENZ_hPTPRF: NovaScreen (NVS) Enzymatic Assay for human Protein Tyrosine Phosphatase Receptor Type F (PTPRF) (AID 2283213)
# Method in brief: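 Cell-free fluorescence enzyme assay with recombinant protein and substrate; product separated by electrophoretic mobility shift. Read 1 h after dosing, single 25 uM duplicate screen, then concentration-response up to 50 uM; loss of signal vs DMSO.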
# [9] = molecular target: human Protein Tyrosine Phosphatase Non-receptor Type 6 (PTPN6), PTPN6 (gene 5777) (UniProt P29350); experiment: NVS_ENZ_hPTPN6: NovaScreen (NVS) Enzymatic Assay for human Protein Tyrosine Phosphatase Non-receptor Type 6 (PTPN6) (AID 2283210)
# Method in brief: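 Cell-free assay with recombinant PTPN6 expressed in SF9 cells, fluorescent substrate, product separated from substrate by electrophoretic mobility shift; read 1.33 hours after dosing. Primary screen in duplicate at 25 uM, actives retested in concentration series; DMSO baseline.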
# [10] = molecular target: Tyrosine-protein phosphatase non-receptor type 14 (Homo sapiens) (UniProt Q15678); experiment: NVS_ENZ_hPTPN14: NovaScreen (NVS) Enzymatic Assay for human Protein Tyrosine Phosphatase Non-receptor Type 14 (PTPN14) (AID 2283206)
# Method in brief: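 Cell-free recombinant human PTPN14 with fluorescent substrate, read 0.5 h after dosing by fluorescence and electrophoretic mobility shift separating substrate from product. Primary screen at 25 uM in duplicate; hits run to 50 uM maximum; loss of signal versus DMSO.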
# human Protein Tyrosine Phosphatase Receptor Type C (PTPRC), PTPRC (gene 5788), sequence (P08575 whole entry, looked up): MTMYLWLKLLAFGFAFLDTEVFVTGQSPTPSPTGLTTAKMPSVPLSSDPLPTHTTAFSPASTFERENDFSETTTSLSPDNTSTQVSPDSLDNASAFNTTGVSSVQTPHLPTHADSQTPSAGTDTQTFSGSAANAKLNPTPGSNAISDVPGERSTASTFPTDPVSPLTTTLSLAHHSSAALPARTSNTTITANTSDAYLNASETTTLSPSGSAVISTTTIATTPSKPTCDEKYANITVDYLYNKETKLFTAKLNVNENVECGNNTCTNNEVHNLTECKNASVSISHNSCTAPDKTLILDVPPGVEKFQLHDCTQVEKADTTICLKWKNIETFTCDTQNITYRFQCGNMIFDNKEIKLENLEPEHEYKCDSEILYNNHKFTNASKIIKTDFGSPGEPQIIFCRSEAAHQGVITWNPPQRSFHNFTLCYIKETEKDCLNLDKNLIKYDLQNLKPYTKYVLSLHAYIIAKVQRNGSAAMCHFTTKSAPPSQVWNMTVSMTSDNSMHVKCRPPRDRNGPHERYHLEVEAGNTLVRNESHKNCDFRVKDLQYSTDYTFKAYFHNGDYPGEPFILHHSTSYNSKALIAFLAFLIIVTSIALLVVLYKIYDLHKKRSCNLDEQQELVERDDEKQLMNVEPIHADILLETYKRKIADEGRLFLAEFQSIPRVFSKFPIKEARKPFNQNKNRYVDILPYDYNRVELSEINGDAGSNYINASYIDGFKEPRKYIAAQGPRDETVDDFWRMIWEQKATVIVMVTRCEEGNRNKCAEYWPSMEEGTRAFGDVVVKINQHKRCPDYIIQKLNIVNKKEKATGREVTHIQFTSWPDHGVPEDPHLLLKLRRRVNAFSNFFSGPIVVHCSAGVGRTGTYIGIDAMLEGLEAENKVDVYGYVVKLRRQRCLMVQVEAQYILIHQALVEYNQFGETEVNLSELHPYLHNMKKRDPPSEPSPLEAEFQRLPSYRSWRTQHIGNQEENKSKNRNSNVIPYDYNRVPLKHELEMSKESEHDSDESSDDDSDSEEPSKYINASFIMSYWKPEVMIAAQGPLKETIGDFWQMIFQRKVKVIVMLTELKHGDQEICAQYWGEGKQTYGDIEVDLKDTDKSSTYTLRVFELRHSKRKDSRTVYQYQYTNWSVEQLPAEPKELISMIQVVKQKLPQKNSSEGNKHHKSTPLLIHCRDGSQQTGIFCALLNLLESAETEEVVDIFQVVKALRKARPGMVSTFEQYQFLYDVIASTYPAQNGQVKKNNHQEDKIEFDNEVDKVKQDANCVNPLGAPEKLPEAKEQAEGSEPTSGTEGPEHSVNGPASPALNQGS
# human Protein Tyrosine Phosphatase Non-receptor Type 2 (PTPN2), PTPN2 (gene 5771), sequence (P17706 whole entry, looked up): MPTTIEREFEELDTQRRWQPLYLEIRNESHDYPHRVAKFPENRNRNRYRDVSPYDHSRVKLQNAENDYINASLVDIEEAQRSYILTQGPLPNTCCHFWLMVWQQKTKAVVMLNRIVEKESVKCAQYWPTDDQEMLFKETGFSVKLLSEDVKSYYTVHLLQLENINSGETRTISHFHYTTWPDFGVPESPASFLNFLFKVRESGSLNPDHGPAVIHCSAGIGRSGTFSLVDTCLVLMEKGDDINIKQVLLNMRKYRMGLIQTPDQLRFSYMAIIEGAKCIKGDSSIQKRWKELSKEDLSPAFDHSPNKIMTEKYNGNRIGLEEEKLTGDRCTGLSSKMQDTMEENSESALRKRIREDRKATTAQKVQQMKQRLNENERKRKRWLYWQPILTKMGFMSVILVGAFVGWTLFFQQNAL
# human Protein Tyrosine Phosphatase Receptor Type B (PTPRB), PTPRB (gene 5787), sequence (P23467 whole entry, looked up): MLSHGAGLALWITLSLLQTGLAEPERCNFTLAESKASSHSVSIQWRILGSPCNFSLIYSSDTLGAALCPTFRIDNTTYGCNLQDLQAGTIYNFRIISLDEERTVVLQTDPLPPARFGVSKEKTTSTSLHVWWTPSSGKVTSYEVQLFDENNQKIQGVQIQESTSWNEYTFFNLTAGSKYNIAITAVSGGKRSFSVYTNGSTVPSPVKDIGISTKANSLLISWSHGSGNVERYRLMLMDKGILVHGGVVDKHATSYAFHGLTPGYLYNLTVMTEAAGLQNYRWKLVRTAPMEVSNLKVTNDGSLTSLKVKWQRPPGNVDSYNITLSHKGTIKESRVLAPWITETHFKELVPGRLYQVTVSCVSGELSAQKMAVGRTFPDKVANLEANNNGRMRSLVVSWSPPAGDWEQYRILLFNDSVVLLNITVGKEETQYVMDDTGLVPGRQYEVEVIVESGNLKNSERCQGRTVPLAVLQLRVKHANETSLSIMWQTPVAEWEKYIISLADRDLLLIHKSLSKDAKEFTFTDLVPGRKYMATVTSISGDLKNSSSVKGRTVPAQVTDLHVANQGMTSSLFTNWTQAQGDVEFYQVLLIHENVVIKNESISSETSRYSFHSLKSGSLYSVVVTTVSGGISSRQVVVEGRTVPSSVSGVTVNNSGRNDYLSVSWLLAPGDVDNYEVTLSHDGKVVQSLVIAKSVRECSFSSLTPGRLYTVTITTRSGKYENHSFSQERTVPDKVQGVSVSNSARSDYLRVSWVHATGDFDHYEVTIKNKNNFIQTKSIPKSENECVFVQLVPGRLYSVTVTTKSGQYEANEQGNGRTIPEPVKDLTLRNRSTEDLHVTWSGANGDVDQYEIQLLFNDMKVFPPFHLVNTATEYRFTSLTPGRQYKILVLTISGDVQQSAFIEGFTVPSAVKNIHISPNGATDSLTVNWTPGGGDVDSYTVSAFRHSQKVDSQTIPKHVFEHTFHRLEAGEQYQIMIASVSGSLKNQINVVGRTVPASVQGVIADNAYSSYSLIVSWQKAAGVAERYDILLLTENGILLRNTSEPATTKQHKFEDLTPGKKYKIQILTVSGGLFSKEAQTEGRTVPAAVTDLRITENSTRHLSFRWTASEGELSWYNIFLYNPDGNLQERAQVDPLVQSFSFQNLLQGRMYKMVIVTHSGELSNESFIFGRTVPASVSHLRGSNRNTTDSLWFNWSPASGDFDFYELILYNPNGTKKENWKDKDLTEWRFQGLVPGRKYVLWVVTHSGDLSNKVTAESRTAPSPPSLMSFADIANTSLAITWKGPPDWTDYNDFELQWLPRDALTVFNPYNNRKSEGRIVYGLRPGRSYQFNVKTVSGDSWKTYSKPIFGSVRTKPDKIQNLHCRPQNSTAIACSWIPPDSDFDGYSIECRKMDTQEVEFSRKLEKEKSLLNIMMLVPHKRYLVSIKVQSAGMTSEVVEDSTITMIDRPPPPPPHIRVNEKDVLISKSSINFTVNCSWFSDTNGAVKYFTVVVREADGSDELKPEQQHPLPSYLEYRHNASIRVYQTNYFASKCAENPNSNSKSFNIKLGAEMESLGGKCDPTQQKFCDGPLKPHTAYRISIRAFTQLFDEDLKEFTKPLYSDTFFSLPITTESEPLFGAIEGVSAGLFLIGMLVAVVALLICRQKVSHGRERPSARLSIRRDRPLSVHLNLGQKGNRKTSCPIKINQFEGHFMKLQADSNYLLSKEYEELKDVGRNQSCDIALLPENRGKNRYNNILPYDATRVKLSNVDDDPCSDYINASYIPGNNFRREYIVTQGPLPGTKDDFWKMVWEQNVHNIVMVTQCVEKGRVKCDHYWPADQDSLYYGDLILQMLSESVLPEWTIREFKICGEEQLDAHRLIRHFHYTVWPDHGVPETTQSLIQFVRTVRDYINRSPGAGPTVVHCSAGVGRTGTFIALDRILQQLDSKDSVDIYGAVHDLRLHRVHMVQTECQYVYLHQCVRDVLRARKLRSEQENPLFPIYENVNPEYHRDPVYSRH
# human Protein Tyrosine Phosphatase Non-receptor Type 9 (PTPN9), PTPN9 (gene 5780), sequence (P43378 whole entry, looked up): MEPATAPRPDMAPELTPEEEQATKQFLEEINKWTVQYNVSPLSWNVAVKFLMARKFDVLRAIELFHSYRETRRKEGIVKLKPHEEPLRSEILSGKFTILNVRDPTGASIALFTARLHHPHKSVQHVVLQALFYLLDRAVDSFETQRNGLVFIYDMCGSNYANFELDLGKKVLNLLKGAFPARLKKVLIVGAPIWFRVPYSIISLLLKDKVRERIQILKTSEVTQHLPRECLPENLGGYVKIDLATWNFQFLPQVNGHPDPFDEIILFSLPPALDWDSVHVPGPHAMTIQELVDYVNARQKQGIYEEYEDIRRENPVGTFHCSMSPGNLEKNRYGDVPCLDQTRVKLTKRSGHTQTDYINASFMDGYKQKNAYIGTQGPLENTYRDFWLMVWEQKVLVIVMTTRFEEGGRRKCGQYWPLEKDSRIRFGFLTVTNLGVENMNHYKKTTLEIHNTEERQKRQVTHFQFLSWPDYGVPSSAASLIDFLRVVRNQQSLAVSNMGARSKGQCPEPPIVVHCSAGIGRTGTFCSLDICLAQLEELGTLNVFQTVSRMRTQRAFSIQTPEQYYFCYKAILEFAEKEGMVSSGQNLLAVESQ
# human Protein Tyrosine Phosphatase Non-receptor Type 6 (PTPN6), PTPN6 (gene 5777), sequence (P29350 whole entry, looked up): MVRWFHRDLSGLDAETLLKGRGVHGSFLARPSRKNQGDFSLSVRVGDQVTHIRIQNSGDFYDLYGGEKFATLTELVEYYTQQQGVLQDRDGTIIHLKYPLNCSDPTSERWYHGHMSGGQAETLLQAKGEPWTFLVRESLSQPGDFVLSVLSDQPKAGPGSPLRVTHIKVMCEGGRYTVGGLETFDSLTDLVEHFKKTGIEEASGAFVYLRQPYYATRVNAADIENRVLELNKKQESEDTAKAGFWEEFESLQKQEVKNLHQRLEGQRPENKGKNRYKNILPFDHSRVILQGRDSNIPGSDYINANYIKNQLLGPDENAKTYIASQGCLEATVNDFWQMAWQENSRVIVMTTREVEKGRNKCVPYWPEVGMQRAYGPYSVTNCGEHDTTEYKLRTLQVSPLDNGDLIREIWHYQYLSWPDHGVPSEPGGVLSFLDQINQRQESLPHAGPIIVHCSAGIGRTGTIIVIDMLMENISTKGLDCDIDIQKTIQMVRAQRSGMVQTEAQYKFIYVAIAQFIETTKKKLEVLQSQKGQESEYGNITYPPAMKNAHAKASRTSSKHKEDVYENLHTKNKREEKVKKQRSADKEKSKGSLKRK
structure (smiles),measurement,setting,value
CCCCCCCCCCCCOS(=O)(=O)O,outcome,[1],inactive
O=C(CBr)c1ccc(O)cc1,outcome,[2],inactive
N#Cc1cccnc1,outcome,[1],inactive
same,outcome,[3],inactive
same,outcome,[4],inactive
same,outcome,[2],inactive
same,outcome,[5],inactive
CCCCCCCCCCCCc1cccc(S(=O)(=O)O)c1,AC50,[6],22.7 µM (active)
same,AC50,[4],5.53 µM (active)
same,AC50,[2],19.2 µM (active)
same,AC50,[7],6.82 µM (active)
Clc1cccc(Cl)c1Cl,outcome,[8],inactive
Oc1cc(Cl)c(Cl)cc1Cl,outcome,[9],inactive
COc1nn(C(=O)NS(=O)(=O)c2ccccc2OC(F)(F)F)c(=O)n1C,AC50,[2],6.08 µM (active)
COc1ccccc1N,AC50,[9],22.6 µM (active)
same,AC50,[7],17.5 µM (active)
O=C1c2ccccc2C(=O)C1C(=O)C(c1ccccc1)c1ccc(Cl)cc1 (centres undefined),AC50,[2],14.7 µM (active)
CC(C)O.CC(C)O.OCCN(CCO)CCO.OCCN(CCO)CCO.[Ti],AC50,[6],3.51 µM (active)
same,AC50,[10],0.00229 µM (active)
same,AC50,[1],0.00229 µM (active)
same,AC50,[2],0.00229 µM (active)
same,AC50,[8],3.38 µM (active)
O=C(O)C1(c2ccc3c(c2)OC[C@H](Cc2ccc(-c4ccccc4)cc2)[C@H]3O)CCCC1,outcome,[5],inactive
CN(C)C(=S)S,AC50,[7],7.44 µM (active)
